The record followed here is PubChem BioAssay (NCI).

This is part of a sample that, as a whole, favours compounds with a hit. Of some 79,000 tested, about 15% had one in any assay. Unmarked numbers belong to inactive results. Calls of active or inactive are those of the source. Cut-off read from the data, not from the text of the source: active = growth inhibition above about 70%; inactive = the rest. Where a SMILES comes first, the peptide text is derived from it. The star is where a group is joined. Cbz = O=C(OCc1ccccc1)*

Test [1] in a line: NCI Yeast Anticancer Drug Screen. Data for the rad50 strain (AID 155).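 Note: 0% = growth of vehicle-only cultures of the same strain.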 The settings on record: S. cerevisiae rad50 strain growth inhibition; at 50.0 µM; stronger effect = higher value. The method in brief:
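DNA repair mutant yeast, compound exposure, growth read-out; inhibition is taken relative to vehicle.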

A short description of test [2]: NCI Yeast Anticancer Drug Screen. Data for the mec2-1 strain (AID 157). The settings on record: S. cerevisiae mec2-1 strain, at 50.0 µM, stronger effect = higher value. The method in brief: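 Growth inhibition is read against vehicle-treated controls after compound exposure of the mec2-1 yeast strain, which is defective in DNA damage repair or cell cycle control.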
Test [3] can be described thus: NCI Yeast Anticancer Drug Screen. Data for the sgs1 mgt1 strain (AID 161).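 Note: 0% = growth of cultures given vehicle only.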 The settings on record: S. cerevisiae sgs1 mgt1 strain, at 50.0 µM, stronger effect = higher value. The method in brief:
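Growth of a repair-deficient yeast mutant was monitored after compound treatment and expressed as inhibition relative to vehicle-treated cultures.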

The nature of test [4]: NCI Yeast Anticancer Drug Screen. Data for the cln2 rad14 strain (AID 165).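 Note: 0% = growth equal to vehicle treated cultures.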 The settings on record: S. cerevisiae cln2 rad14 strain, at 50.0 µM, stronger effect = higher value. The method in brief: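 Growth inhibition, relative to vehicle-treated controls, is the read-out. The test organism is a yeast strain with defined genetic alterations, cln2 rad14.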
Test [5] is described as follows: NCI Yeast Anticancer Drug Screen. Data for the bub3 strain (AID 167). Conditions: S. cerevisiae bub3 mutant strain, at 50.0 µM, stronger effect = higher value. In outline:
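In this screen, a yeast mutant lacking normal mitotic checkpoint function is challenged with compound. Relative growth versus vehicle gives the inhibition value.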

A short description of test [6]: NCI Yeast Anticancer Drug Screen. Data for the mlh1 rad18 strain (AID 175). Conditions: S. cerevisiae mlh1 rad18 strain growth inhibition; at 50.0 µM; stronger effect = higher value. The method in brief:
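Cells of a genetically altered yeast strain, deficient in DNA damage repair, were treated with compound. Their growth was then compared with that of vehicle-treated cultures to give inhibition.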

For `O=C(COc1cc(Cl)c(Cl)cc1Cl)Nc1ccccc1Br`, the growth inhibition is 2.5% in test [1]; -6.9% in test [2]; 0.1% in test [3]; -15.9% in test [4]; 2.2% in test [5]; -8.85% in test [6].

Consider `CCOC(OCC)c1ccc(O)cc1`, for which the growth inhibition was -4.4% in test [1]; 3.15% in test [2]; 20.3% in test [3]; -19.2% in test [4]; -2.2% in test [5]; 12.1% in test [6].

`O=C(NC1CCCCC1)C1C2CC3OC(=O)C1C3C2` (stereo unspecified): the growth inhibition in test [1] was -10.8%; in test [2], -19.2%; in test [3], 37.1%; in test [4], -27.6%; in test [5], 20.5%; in test [6], -10.1%.

For the compound `CC(=O)C1C(=O)C(=O)N(Cc2ccccc2)C1=O` (stereo unspecified), the growth inhibition was -20.4% in test [1]; -13.8% in test [2]; -27.4% in test [3]; -19.3% in test [4]; -7.4% in test [5]; -19.6% in test [6].

As to `c1ccc(-c2coc(-c3ccccc3)c2)cc1`, the growth inhibition in test [1] was -16.2%; in test [2] it was -11.8%; in test [3] it was -17.6%; in test [4], -12.2%; in test [5] it was -9.35%; in test [6], -1.9%.

For `COC(=O)/C(C)=C/C=C/C(OC)C(OC(N)=O)/C(C)=C/C(C)C(O)C(CC(C)CC1=C(OC)C(=O)C=C(N)C1=O)OC` (stereo unspecified), the growth inhibition in test [1] was 5.85%; in test [2] it was 24.8%; in test [3] it was 17%; in test [4], 9.3%; in test [5], 2.85%; in test [6], 13.8%.

In the case of `O=C(NC(Cc1ccccc1)C(=O)N1CCCC1C(=O)O)OCc1ccccc1` (stereo not drawn) (Cbz-Phe-Pro-OH; configuration not given here), the growth inhibition in test [1] was 7.75%; in test [2] it was 2.55%; in test [3], -7.05%; in test [4], -13.9%; in test [5], -1.75%; in test [6] it was 5.05%.

Take `O=C(Nc1ccccc1)c1cc([N+](=O)[O-])cc([N+](=O)[O-])c1`: the growth inhibition in test [1] is 9.25%; in test [2], 16.4%; in test [3], 15.3%; in test [4], -24.6%; in test [5], 9.55%; in test [6], 0.05%.

Turning to `Nc1ccc(C(=O)O)cc1Cl`, the growth inhibition in test [1] is 0.85%; in test [2], 0.75%; in test [3], 2.9%; in test [4] it was -35.5%; in test [5] it was -6.3%; in test [6], -22.2%.

Take `Nc1ccccc1S(=O)O`: the growth inhibition in test [1] is -4%; in test [2], 8.55%; in test [3] it was 14.9%; in test [4], 7.7%; in test [5] it was -25.9%; in test [6], 13.1%.

As for `CCCC1OC1(CC)C(=O)OCC(CC)(COC(=O)C1(CC)OC1CCC)COC(=O)C1(CC)OC1CCC` (stereo unspecified), the growth inhibition in test [1] is -7.4%; in test [2], -19.5%; in test [3], 1.25%; in test [4], -2.05%; in test [5], 4.35%; in test [6], 4%.

Take `C[S+](C)CCOC(=O)C(=[N+]=[N-])c1ccc([N+](=O)[O-])cc1`: the growth inhibition is 32.5% in test [1]; 9.8% in test [2]; 44.3% in test [3]; 25.8% in test [4]; 9.9% in test [5]; 59.4% in test [6].

Regarding `S=C1CSc2c(ccc3ccccc23)N1`, the growth inhibition in test [1] is -30.8%; in test [2] it was -14.8%; in test [3], 19.2%; in test [4] it was 4.95%; in test [5] it was 19.9%; in test [6] it was -9.4%.

For `Cc1ccc(NC(=O)CC(=O)CC(C)C)cc1C`, the growth inhibition in test [1] was -22.2%; in test [2], -24.8%; in test [3] it was -17.4%; in test [4] it was 0.75%; in test [5], -37%; in test [6] it was -10.8%.

On to `N/C(=N\Cl)C(Cl)(Cl)Cl`, for which the growth inhibition was -17.9% in test [1]; -16.5% in test [2]; 6.25% in test [3]; -26.6% in test [4]; 2.1% in test [5]; -21.4% in test [6].

For the compound `CC(=O)OC[C@]1(O)CC[C@@]23CC1C[C@@H]2CCC1C(C)(C)CCC[C@@]13C` (stereo partly specified), the growth inhibition in test [1] was 81.5% (active); in test [2] it was 41.6%; in test [3], 64.8%; in test [4] it was 71.6% (active); in test [5], 67.7%; in test [6] it was 64.4%.

As for `COc1ccc(NC(=S)NN=C(C)c2cccc(C(C)=NNC(=S)Nc3ccc(OC)cc3)n2)cc1`, the growth inhibition was -26.1% in test [1]; -23.1% in test [2]; 5.15% in test [3]; -15.7% in test [4]; -14.3% in test [5]; 1.95% in test [6].

`CCOC(=O)COc1ccc(Cl)cc1C`: the growth inhibition in test [1] is 11.7%; in test [2], -4.7%; in test [3], -2.4%; in test [4], 4.45%; in test [5], 6.8%; in test [6] it was -17.2%.

With `O=C1/C(=C/c2ccccc2)N=C(c2ccccc2)N1n1c(-c2ccccc2)nc2ccccc2c1=O`, the growth inhibition in test [1] was 7.5%; in test [2], 0.35%; in test [3] it was 24.4%; in test [4], 17.8%; in test [5] it was -4.05%; in test [6], 21.8%.

As to `O=C1c2ccccc2C(=O)c2c(Cl)ccc(O)c21`, the growth inhibition is 3.15% in test [1]; 11.2% in test [2]; 3.8% in test [3]; 0.1% in test [4]; 30.4% in test [5]; 19.9% in test [6].

For the compound `CCCCCN(C(=O)CCC)c1ccccc1`, the growth inhibition in test [1] is 45.8%; in test [2] it was 8.5%; in test [3], 24.5%; in test [4], 17.7%; in test [5] it was 3.2%; in test [6], 41.8%.
